Records with an inconclusive call do not appear. Active and inactive are the calls of the source.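 How the source made its calls, unless noted: active means viability loss from added drug above about 55%, and viability with drug at most 40%, in both replicates (limit read from the data, passing the limit was not always enough); inconclusive means both conditions met in only one replicate; inactive means neither replicate meets both conditions.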
Key:
[1] = reduced viability of SK-BR-3 breast cancer cells – cell-based, 24 h, human, pilot screen (AID 572;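 active means viability at or below 10% of carrier control in both of two separate runs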;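 further: compound exposure lasted between 18 and 24 h rather than exactly 24 h; 100% = carrier-treated control wells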); details: SK-BR-3 viability, CellTiter-Glo luminescence, at 10 µM, stronger effect = lower value
[2] = HUVEC growth inhibition – cell-based, human, primary screen (AID 575;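 active means viability at or below 30% in both replicate assays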;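 further: 100% = median of untreated cell wells with 0.1% DMSO on each plate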); details: HUVEC proliferation, CellTiter-Glo luminescence, 72 h; at 10 µM; stronger effect = lower value
[3] = H69AR cell proliferation blockers – human, duplicate replicates, primary screen (AID 580;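 active means viability at or under a set limit in both replicates, limit being median viability minus 3 SD, cut at about 48% in these data, passing the limit was not always enough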;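 further: 100% = mean luminescence of untreated wells and 0% = no signal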); details: H69AR lung tumor cells viability, ATP luminescence, 72 h; at 10 µM; stronger effect = lower value
[4] = MRP1 drug-resistance reversers in H69AR cells – cell-based, doxorubicin co-treatment, pilot screen (AID 601); details: CellTiter-Glo, 72 h, at 10 µM; for differential viability (reversal): stronger effect = higher value
[5] = yeast transport mutant growth inhibition pilot in 384-well plates, post-Golgi transport modulator project (AID 636; in the data active means inhibition above about 31%); details: absorbance 615 nm, about 18 h, stronger effect = higher value
[6] = growth suppression of yeast trafficking mutant, preliminary HTS, modulators of trafficking downstream of Golgi apparatus project, 1536-format plate, OD 615 nm (AID 637; in the data active means inhibition above about 30%); details: yeast transport mutant growth, absorbance 615 nm, 18 h; stronger effect = higher value
[7] = S. cerevisiae growth inhibition in permissive medium (OD615), pilot counter-assay for S. cerevisiae lifespan shortening project, permissive growth control (AID 705;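 active means growth inhibition above 25% in both replicates, a cutoff set 3 SD above the mean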); details: OD615, 24 h, at 10 µM, stronger effect = higher value
[8] = S. cerevisiae growth inhibition in restrictive medium, OD615, pilot screen, restrictive growth control, yeast lifespan reduction project (AID 706;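 active means growth inhibition above a set limit, 3 SD over mean compound inhibition, in both replicates, cut at about 43% in these data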;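 further: modified DeaD lifespan yeast strain shifted to restrictive glucose medium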); details: OD615, 48 h, at 10 µM, stronger effect = higher value
[9] = doxorubicin toxicity protection in MRP-1 cells – H69AR cells, CellTiter-Glo, duplicate, MRP-1 activator project, pilot screen (AID 807;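 active means viability increase at or above a cutoff of the median across tested compounds plus 3 SD, cut at about 8.5% in these data, passing the limit was not always enough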;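 further: compound pretreatment 18-22 h then 72 h combined with doxorubicin; 0% = doxorubicin alone and 100% = vehicle without doxorubicin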); details: H69AR viability with doxorubicin, CellTiter-Glo luminescence; at 10 µM; stronger effect = higher value
[10] = viability of HCT116 without oncogenic beta-catenin – human colon tumor cells, pilot screen (AID 823;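 active means cell viability at or below a set limit in both duplicate runs, the limit being the all-compound median minus 4 SD, cut at about 23% in these data, passing the limit was not always enough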;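 further: 0% = wells killed by 20 µM Hyamine and 100% = untreated DMSO cell wells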); details: HCT116 beta-catenin knockout viability, CellTiter-Glo, 60 h; at 10 µM; stronger effect = lower value
[11] = viability of PTEN-null HCT116 cells – cell-based, HCT116 clonal line, CellTiter-Glo, pilot screen (AID 824;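 active means viability at or below 27.92% in each of two runs, the all-compound median minus 4 SD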;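 further: 0% = 20 µM Hyamine control and 100% = vehicle cell control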); details: HCT116 PTEN-deleted viability, 60 h, at 10 µM, stronger effect = lower value
[12] = RAM pathway blockade in budding yeast – dse1pr::URA3 reporter, 5-FOA selection, pilot screen (AID 869;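 active means inhibition over a set limit, the all-compound mean plus 3 SD, in both replicate runs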;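 further: 0% = DMSO wells with no growth and 100% = 10 µM 1-NA-PP1 with full growth; RAM network block rescues cells from 5-FOA so hits raise OD615 growth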); details: S. cerevisiae dse1pr::URA3 5-FOA growth, OD615, 2 d; at 10 µM; stronger effect = higher value; strain carries analog-sensitive mutant Cbk1 kinase
[13] = RAM signaling pathway blockade in yeast – S. cerevisiae, Pdr1DBD-CYC8 efflux-inhibited sensitized strain, primary screen (AID 1298;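 active means RAM network inhibition above 8.4% in each of two replicates, 3 SD over the compound average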;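 further: 0% = DMSO untreated cells without growth and 100% = 10 µM 1-NA-PP1 full growth; higher means more yeast growth rescued from 5-FOA killing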); details: S. cerevisiae cbk1-as DSE1-URA3 strain, 5-FOA growth OD615, 2 d; at 50 µM; stronger effect = higher value
[14] = H69AR cells + 2 uM doxorubicin, measured here: viability with 2 uM doxorubicin, stronger effect = lower value
[15] = H69AR cells, compound alone cytotoxicity

Structure (SMILES) | viability [1] | viability [2] | viability [3] | differential viability (reversal) ([4]; H69AR cells + 2 uM doxorubicin) | viability [4, 14] [%] | viability [4, 15] [%] | inhibition [5] | inhibition [6] | growth inhibition [7] | growth inhibition [8] | viability increase [9] | viability [10] | viability [11] | inhibition [12] | RAM network inhibition [13]
Cc1cc(NC(=O)CSc2nc3c(c(-c4cccnc4)c2C#N)CCC3)no1 | 65% (inactive) | 111% (inactive) | 90.9% (inactive) | 6.63% (inactive) | 84.3 | 90.9 | -5.6% (inactive) | -3.09% (inactive) | 2.25% (inactive) | 1.02% (inactive) | 0.51% (inactive) | 101% (inactive) | 98.5% (inactive) | 1.75% (inactive) | 5.05% (inactive)
Cc1ccc(-c2cc(C(F)F)n3ncc(C(=O)N4CCN(c5ccccn5)CC4)c3n2)cc1 | 99.5% (inactive) | 49.2% (inactive) | – | 3.75% (inactive) | 52.2 | 56 | -6.4% (inactive) | 6.5% (inactive) | -6.85% (inactive) | 4.28% (inactive) | -5.43% (inactive) | 54.3% (inactive) | 55.4% (inactive) | -1.01% (inactive) | 6.29% (inactive)
CCc1ccc(C(=O)NC2CCCCC2)s1 | 68% (inactive) | 94.7% (inactive) | 109% (inactive) | 17.8% (inactive) | 90.7 | 109 | -3.01% (inactive) | 0.81% (inactive) | -14.4% (inactive) | 3.24% (inactive) | -0.13% (inactive) | 91.8% (inactive) | – | -0.215% (inactive) | 4.77% (inactive)
CC1CCN(c2c(NCc3ccc(C(=O)N4c5ccccc5CC4C)cc3)c(=O)c2=O)CC1 (stereo not given) | 95% (inactive) | 70.5% (inactive) | 37.2% (active) | -11.5% (inactive) | 48.7 | 37.2 | -0.13% (inactive) | 2.33% (inactive) | -17.3% (inactive) | -17.2% (inactive) | -7.24% (inactive) | 72.1% (inactive) | 66.8% (inactive) | 2.15% (inactive) | 2.31% (inactive)
O=C(Nc1cnccn1)c1cccs1 | 115% (inactive) | 106% (inactive) | 99% (inactive) | 7.32% (inactive) | 91.7 | 99 | -10.8% (inactive) | 1.77% (inactive) | -10.4% (inactive) | 1.52% (inactive) | -2.25% (inactive) | – | 94.2% (inactive) | 0.89% (inactive) | 7.21% (inactive)
CCOC(=O)c1cc(NC(=O)SCC(=O)O)c(C)nc1C | 82% (inactive) | 123% (inactive) | 88.1% (inactive) | 2.72% (inactive) | 85.4 | 88.1 | 2.34% (inactive) | -1.64% (inactive) | 0.31% (inactive) | 0.73% (inactive) | 2.31% (inactive) | 96.1% (inactive) | 101% (inactive) | 0.56% (inactive) | 0.38% (inactive)
Cc1cc(NC(=O)CS(=O)(=O)c2cn(Cc3ccccc3Cl)c3ccccc23)no1 | 92% (inactive) | 79.2% (inactive) | 92.1% (inactive) | 11.1% (inactive) | 81 | 92.1 | -5.2% (inactive) | 5.82% (inactive) | -4.35% (inactive) | -0.555% (inactive) | -2.24% (inactive) | – | 47.8% (inactive) | 2.17% (inactive) | 3.11% (inactive)
O=C(CCCn1c(=O)[nH]c2ccsc2c1=O)N1CCN(c2ccccn2)CC1 | 89% (inactive) | 99.5% (inactive) | 101% (inactive) | 6.23% (inactive) | 94.5 | 101 | -6.4% (inactive) | -0.18% (inactive) | -0.715% (inactive) | 2.48% (inactive) | -4.76% (inactive) | 100% (inactive) | – | 2.25% (inactive) | 4.21% (inactive)
CCc1c(C)n([O-])c2c([n+]1=O)CCC2 | 104% (inactive) | 89.2% (inactive) | 103% (inactive) | 5.73% (inactive) | 97 | 103 | -5.54% (inactive) | -2.62% (inactive) | -8.65% (inactive) | -5.88% (inactive) | -0.78% (inactive) | 99.4% (inactive) | 102% (inactive) | 0.88% (inactive) | 3.44% (inactive)
Cc1ccc(C)n1-c1ccc(-n2cnnn2)cc1 | 103% (inactive) | 97.5% (inactive) | – | -24.2% (inactive) | 76.6 | 52.4 | -3.47% (inactive) | -1.09% (inactive) | -9.52% (inactive) | 0.21% (inactive) | -7.7% (inactive) | 9.95% (active) | 10.3% (active) | 1.65% (inactive) | 5.78% (inactive)
CCNc1ccc(C(=O)OCC)cc1NC(=O)c1cc(S(=O)(=O)N2CCOCC2)ccc1C | 108% (inactive) | 83.3% (inactive) | 98.5% (inactive) | 8.02% (inactive) | 90.5 | 98.5 | 2.99% (inactive) | 5.41% (inactive) | -9.95% (inactive) | -3.6% (inactive) | -5.71% (inactive) | – | 87.1% (inactive) | 0.96% (inactive) | 8.14% (inactive)
Cc1ccc(-c2oc3ccccc3c(=O)c2O)cc1 | 78.5% (inactive) | – | 67.8% (inactive) | -6.71% (inactive) | 74.5 | 67.8 | -3.87% (inactive) | -1.17% (inactive) | -12.1% (inactive) | -12.3% (inactive) | -5.56% (inactive) | 10.2% (active) | 11.8% (active) | 2.66% (inactive) | 0.63% (inactive)
O=C(CCn1[nH]c(=O)c2ccccc2c1=O)NCCO | 78% (inactive) | 118% (inactive) | 89.3% (inactive) | -2.56% (inactive) | 91.9 | 89.3 | -7.07% (inactive) | -7.27% (inactive) | -16.2% (inactive) | -13.6% (inactive) | -0.03% (inactive) | 102% (inactive) | 102% (inactive) | 0.26% (inactive) | 0.2% (inactive)
O=C(Nc1ccncc1)c1cc2ccccc2o1 | 113% (inactive) | 101% (inactive) | 105% (inactive) | 13.8% (inactive) | 91.1 | 105 | -0.4% (inactive) | -0.36% (inactive) | -10.7% (inactive) | -6.96% (inactive) | -0.51% (inactive) | 95.7% (inactive) | 95.9% (inactive) | 1.73% (inactive) | 4.22% (inactive)
Brc1ccc2ncnc(Nc3ccc(N4CCOCC4)cc3)c2c1 | 86% (inactive) | – | 77.8% (inactive) | -14.1% (inactive) | 91.9 | 77.8 | -2.27% (inactive) | -4.36% (inactive) | -5.24% (inactive) | 11% (inactive) | -6.53% (inactive) | 81.9% (inactive) | 72.9% (inactive) | 1.01% (inactive) | 3.74% (inactive)
COC(=O)c1ccc(NC(=O)C2C3CCC(C3)C2C(=O)O)cc1 (stereo not given) | 96% (inactive) | 113% (inactive) | 90.4% (inactive) | 0.415% (inactive) | 90 | 90.4 | 2.13% (inactive) | 6.55% (inactive) | 10.2% (inactive) | 1.67% (inactive) | -2.31% (inactive) | 93.7% (inactive) | 93.6% (inactive) | 1.04% (inactive) | 1.43% (inactive)
COc1ccccc1OCCNC(=O)c1cccs1 | 84% (inactive) | 115% (inactive) | 91.1% (inactive) | 9.52% (inactive) | 81.6 | 91.1 | -3.33% (inactive) | -0.18% (inactive) | -6.5% (inactive) | 3.83% (inactive) | 0.85% (inactive) | 97.9% (inactive) | 103% (inactive) | 1.21% (inactive) | 7.11% (inactive)
COc1cc(C(=O)N2CCN(c3cc(Cl)ccc3Cl)CC2)cc(OC)c1OC | 77.5% (inactive) | 20.1% (active) | 29.8% (active) | -54.3% (inactive) | 84.1 | 29.8 | -4.27% (inactive) | 0% (inactive) | -13.2% (inactive) | -8.44% (inactive) | -6.62% (inactive) | – | 21.5% (active) | 0.575% (inactive) | 2.03% (inactive)

— PubChem BioAssay
